Laboratory results taken from paper PMC5540273 (PLoS ONE, 2017).

system: DYRK1B; conditions: concentration: 1 μM, replicates: in singlicate; n = 1
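Also: KINOMEscan kinase panel screen.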

**Q.** With COc1cc2c(cc1OC[C@@H](O)CO)ncc1c3ccc(C#N)cc3[nH]c21 as the compound, how does the “%Inh” value read?
**A.** Its value is 83%.

**Q.** How did the “%Inh” value turn out when COc1ccc(Nc2ncc(C#N)c(Nc3ccccc3C(N)=O)n2)cc1N1CCN(C)CC1.Cl [GSK1558669] was run?
**A.** Its value is 87%.

**Q.** Which “%Inh” value does the source give for Cc1cccc(-c2nc(-c3ccc(S(C)(=O)=O)cc3)sc2-c2ccncc2)c1 here?
**A.** The value was 7%.

**Q.** How did the “%Inh” value turn out when COc1cc(Nc2nccc(N3CCC(NC(=O)c4cccc(NC(C)=O)c4)C3)n2)cc(OC)c1OC (stereo not drawn) [GSK1379754] was run?
**A.** The value was 28%.

**Q.** Which “%Inh” value does the source give for Cc1ccc(NC(=O)c2ccnc(N3CCN(C)CC3)c2)cc1-c1ccc(C(=O)NCC2CC2)cc1 [GW775604] here?
**A.** Its value is 0%.

**Q.** CSc1ccc(-c2cc3ncnc(SCC(=O)O)c3s2)cc1 was tested. Which “%Inh” value did it give?
**A.** Its value is 0%.

**Q.** With c1ccc(-c2cc(-c3c[nH]nc3-c3ccccn3)ccn2)cc1 [GW576604] as the compound, how does the “%Inh” value read?
**A.** Its value is 0%.

**Q.** Which “%Inh” value does the source give for O=C(Nc1n[nH]c2cc(-c3cccc(F)c3)ccc12)C1CC1 [SB-735464] here?
**A.** Its value is 0%.

**Q.** How did the “%Inh” value turn out when Cc1c(Cn2c(C)nn3c(=O)cc(N4CCOC(C)C4)nc23)cccc1C(F)(F)F (stereo not drawn) [GSK2344444] was run?
**A.** The value was 0%.

**Q.** With Cc1nnc(-c2ccc3ncc(-c4ccc(S(C)=O)cc4)n3c2)o1 (stereo not drawn) as the compound, how does the “%Inh” value read?
**A.** The value was 66%.

**Q.** For CN(C(=O)c1ccc(-c2cc(-c3c[nH]nc3-c3ccccn3)ccn2)cc1)C1CCOCC1 [GW810083], which “%Inh” value is on record?
**A.** Its value is 9%.

**Q.** Fc1ccc(-c2ncn(CCCN3CCOCC3)c2-c2ccccn2)cc1 [SB-211742] was tested. Which “%Inh” value did it give?
**A.** Its value is 37%.

**Q.** With COc1cc2c(cc1OCCN1CCN(C)CC1)ncc1c3ccc(C#N)cc3[nH]c21 as the compound, how does the “%Inh” value read?
**A.** Its value is 62%.

**Q.** Which “%Inh” value does the source give for O=C(c1ccc(-c2cc(-c3c[nH]nc3-c3ccccn3)ccn2)cc1)N1CCOCC1 [GW812171] here?
**A.** Its value is 0%.

**Q.** CC(=O)Nc1ccc(COc2ccc(Nc3ccnc4cc(-c5ccccn5)ccc34)cc2)cc1.Cl [GW440148] was tested. Which “%Inh” value did it give?
**A.** The value was 33%.

**Q.** Which “%Inh” value does the source give for O=C(NOCC1CC1)c1ccc(F)c(F)c1Nc1ccc(I)cc1Cl here?
**A.** The value was 0%.

**Q.** Which “%Inh” value does the source give for COc1ccc(Nc2nccc(N3CCC(NC(=O)Nc4cc(C)ccc4C)C3)n2)cc1 (stereo not drawn) [GSK1379741] here?
**A.** The value was 0%.

**Q.** For Cc1ccc(C(=O)NCC(N)=O)cc1-n1c(C)cc(OCc2ccc(F)cc2F)c(Br)c1=O, which “%Inh” value is on record?
**A.** The value was 0%.

**Q.** For Cl.Nc1ncnc2occ(-c3ccc(NC(=O)Nc4cc(C(F)(F)F)ccc4F)cc3)c12 [SB-707548], which “%Inh” value is on record?
**A.** Its value is 0%.

**Q.** Which “%Inh” value does the source give for Nc1nc(-c2ccc3c(N)n[nH]c3c2)cc(N2CCCC2)n1 [GSK2227430] here?
**A.** Its value is 4%.

**Q.** With CN(C1=C(c2ccccc2)C(=O)NC1=O)c1ccccc1 [SB-334860] as the compound, how does the “%Inh” value read?
**A.** The value was 9%.

**Q.** For CN1c2ccc(CNc3ccc(F)cc3)cc2-c2c(cnn2C)S1(=O)=O, which “%Inh” value is on record?
**A.** The value was 0%.

**Q.** COc1ccc(S(=O)(=O)NC2CCN(c3cc(C)nc(Nc4cccc(C#N)c4)n3)CC2)cc1.O=C(O)C(F)(F)F [GSK1653539] was tested. Which “%Inh” value did it give?
**A.** Its value is 39%.

**Q.** With N#Cc1ccc(-c2cc(-c3c[nH]nc3-c3ccccn3)ccn2)cc1 [GW693028] as the compound, how does the “%Inh” value read?
**A.** The value was 0%.

**Q.** For O=C(Nc1cccc(-c2nn3ncccc3c2-c2ccnc(Nc3cccc(C(F)(F)F)c3)n2)c1)c1c(F)cccc1F [GSK299495], which “%Inh” value is on record?
**A.** The value was 0%.

**Q.** With CCc1ccnc(/C=C/c2n[nH]c3cc(Sc4ccccc4C(=O)NC)ccc23)c1 as the compound, how does the “%Inh” value read?
**A.** The value was 4%.

**Q.** With Nc1nccc(-c2c(-c3ccc(F)cc3)ncn2C2CCN(CC(F)(F)F)CC2)n1 [SB-236560] as the compound, how does the “%Inh” value read?
**A.** Its value is 28%.

**Q.** For Cc1cn2c(=O)cc(N3CCOCC3)nc2n1Cc1cccc(Cl)c1Cl [GSK2334006], which “%Inh” value is on record?
**A.** Its value is 36%.

**Q.** How did the “%Inh” value turn out when COc1ccc(COc2cc(-n3cnc4ccccc43)sc2C(N)=O)cc1 [GSK1024304] was run?
**A.** The value was 12%.

**Q.** Which “%Inh” value does the source give for Fc1ccc(-c2ncn(CCCN3CCOCC3)c2-c2cccnc2)cc1 [SB-211743] here?
**A.** Its value is 0%.

**Q.** With CN1c2ccc(NCc3ccc(F)cc3)cc2-c2c(cnn2C)S1(=O)=O as the compound, how does the “%Inh” value read?
**A.** The value was 16%.

**Q.** Which “%Inh” value does the source give for O=C(NCCNc1ccnc(Nc2ccc(F)cc2)n1)c1cc2ccccc2s1 [GSK1379874] here?
**A.** Its value is 17%.

**Q.** Cc1cccc(-c2nc(Nc3ccc4ncsc4c3)c3ccccc3n2)n1 [GW867588] was tested. Which “%Inh” value did it give?
**A.** The value was 0%.

**Q.** How did the “%Inh” value turn out when NCC(NC(=O)c1cc(-c2cn[nH]c2)c(-c2ccnc3[nH]ccc23)s1)c1ccccc1.O=C(O)C(F)(F)F.O=C(O)C(F)(F)F (stereo not drawn) [GSK1325775] was run?
**A.** The value was 35%.

system: DYRK2; conditions: concentration: 1 μM, replicates: in singlicate; n = 1

**Q.** How did the “%Inh” value turn out when COc1cc2c(cc1OC[C@@H](O)CO)ncc1c3ccc(C#N)cc3[nH]c21 was run?
**A.** Its value is 86%.

**Q.** For COc1ccc(Nc2ncc(C#N)c(Nc3ccccc3C(N)=O)n2)cc1N1CCN(C)CC1.Cl [GSK1558669], which “%Inh” value is on record?
**A.** The value was 99.1%.

**Q.** For Cc1cccc(-c2nc(-c3ccc(S(C)(=O)=O)cc3)sc2-c2ccncc2)c1, which “%Inh” value is on record?
**A.** Its value is 0%.

**Q.** With COc1cc(Nc2nccc(N3CCC(NC(=O)c4cccc(NC(C)=O)c4)C3)n2)cc(OC)c1OC (stereo not drawn) [GSK1379754] as the compound, how does the “%Inh” value read?
**A.** Its value is 28%.

**Q.** For Cc1ccc(NC(=O)c2ccnc(N3CCN(C)CC3)c2)cc1-c1ccc(C(=O)NCC2CC2)cc1 [GW775604], which “%Inh” value is on record?
**A.** Its value is 0%.

**Q.** How did the “%Inh” value turn out when CSc1ccc(-c2cc3ncnc(SCC(=O)O)c3s2)cc1 was run?
**A.** Its value is 0%.

**Q.** With c1ccc(-c2cc(-c3c[nH]nc3-c3ccccn3)ccn2)cc1 [GW576604] as the compound, how does the “%Inh” value read?
**A.** Its value is 0%.

**Q.** With O=C(Nc1n[nH]c2cc(-c3cccc(F)c3)ccc12)C1CC1 [SB-735464] as the compound, how does the “%Inh” value read?
**A.** Its value is 16%.

**Q.** With Cc1c(Cn2c(C)nn3c(=O)cc(N4CCOC(C)C4)nc23)cccc1C(F)(F)F (stereo not drawn) [GSK2344444] as the compound, how does the “%Inh” value read?
**A.** Its value is 24%.

**Q.** For Cc1nnc(-c2ccc3ncc(-c4ccc(S(C)=O)cc4)n3c2)o1 (stereo not drawn), which “%Inh” value is on record?
**A.** Its value is 6%.

**Q.** With CN(C(=O)c1ccc(-c2cc(-c3c[nH]nc3-c3ccccn3)ccn2)cc1)C1CCOCC1 [GW810083] as the compound, how does the “%Inh” value read?
**A.** The value was 9%.

**Q.** For Fc1ccc(-c2ncn(CCCN3CCOCC3)c2-c2ccccn2)cc1 [SB-211742], which “%Inh” value is on record?
**A.** The value was 5%.

**Q.** How did the “%Inh” value turn out when COc1cc2c(cc1OCCN1CCN(C)CC1)ncc1c3ccc(C#N)cc3[nH]c21 was run?
**A.** Its value is 60%.

**Q.** Which “%Inh” value does the source give for O=C(c1ccc(-c2cc(-c3c[nH]nc3-c3ccccn3)ccn2)cc1)N1CCOCC1 [GW812171] here?
**A.** The value was 33%.

**Q.** How did the “%Inh” value turn out when CC(=O)Nc1ccc(COc2ccc(Nc3ccnc4cc(-c5ccccn5)ccc34)cc2)cc1.Cl [GW440148] was run?
**A.** Its value is 11%.

**Q.** How did the “%Inh” value turn out when O=C(NOCC1CC1)c1ccc(F)c(F)c1Nc1ccc(I)cc1Cl was run?
**A.** Its value is 0%.

**Q.** How did the “%Inh” value turn out when COc1ccc(Nc2nccc(N3CCC(NC(=O)Nc4cc(C)ccc4C)C3)n2)cc1 (stereo not drawn) [GSK1379741] was run?
**A.** Its value is 12%.

**Q.** With Cc1ccc(C(=O)NCC(N)=O)cc1-n1c(C)cc(OCc2ccc(F)cc2F)c(Br)c1=O as the compound, how does the “%Inh” value read?
**A.** Its value is 0%.

**Q.** Cl.Nc1ncnc2occ(-c3ccc(NC(=O)Nc4cc(C(F)(F)F)ccc4F)cc3)c12 [SB-707548] was tested. Which “%Inh” value did it give?
**A.** The value was 14%.

**Q.** With Nc1nc(-c2ccc3c(N)n[nH]c3c2)cc(N2CCCC2)n1 [GSK2227430] as the compound, how does the “%Inh” value read?
**A.** Its value is 37%.

**Q.** Which “%Inh” value does the source give for CN(C1=C(c2ccccc2)C(=O)NC1=O)c1ccccc1 [SB-334860] here?
**A.** Its value is 10%.

**Q.** Which “%Inh” value does the source give for CN1c2ccc(CNc3ccc(F)cc3)cc2-c2c(cnn2C)S1(=O)=O here?
**A.** The value was 0%.

**Q.** COc1ccc(S(=O)(=O)NC2CCN(c3cc(C)nc(Nc4cccc(C#N)c4)n3)CC2)cc1.O=C(O)C(F)(F)F [GSK1653539] was tested. Which “%Inh” value did it give?
**A.** Its value is 12%.

**Q.** How did the “%Inh” value turn out when O=c1cc(N2CCOCC2)nc2n(Cc3cccc(Cl)c3Cl)c(C3CC3)nn12 [GSK2358994] was run?
**A.** The value was 1%.

**Q.** How did the “%Inh” value turn out when N#Cc1ccc(-c2cc(-c3c[nH]nc3-c3ccccn3)ccn2)cc1 [GW693028] was run?
**A.** Its value is 0%.

**Q.** With O=C(Nc1cccc(-c2nn3ncccc3c2-c2ccnc(Nc3cccc(C(F)(F)F)c3)n2)c1)c1c(F)cccc1F [GSK299495] as the compound, how does the “%Inh” value read?
**A.** Its value is 0%.

**Q.** For CCc1ccnc(/C=C/c2n[nH]c3cc(Sc4ccccc4C(=O)NC)ccc23)c1, which “%Inh” value is on record?
**A.** Its value is 0%.

**Q.** For Nc1nccc(-c2c(-c3ccc(F)cc3)ncn2C2CCN(CC(F)(F)F)CC2)n1 [SB-236560], which “%Inh” value is on record?
**A.** Its value is 0%.

**Q.** Cc1cn2c(=O)cc(N3CCOCC3)nc2n1Cc1cccc(Cl)c1Cl [GSK2334006] was tested. Which “%Inh” value did it give?
**A.** The value was 0%.

**Q.** COc1ccc(COc2cc(-n3cnc4ccccc43)sc2C(N)=O)cc1 [GSK1024304] was tested. Which “%Inh” value did it give?
**A.** Its value is 12%.

**Q.** Which “%Inh” value does the source give for Fc1ccc(-c2ncn(CCCN3CCOCC3)c2-c2cccnc2)cc1 [SB-211743] here?
**A.** The value was 24%.

**Q.** For CN1c2ccc(NCc3ccc(F)cc3)cc2-c2c(cnn2C)S1(=O)=O, which “%Inh” value is on record?
**A.** Its value is 0%.

**Q.** How did the “%Inh” value turn out when O=C(NCCNc1ccnc(Nc2ccc(F)cc2)n1)c1cc2ccccc2s1 [GSK1379874] was run?
**A.** The value was 15%.

**Q.** How did the “%Inh” value turn out when Cc1cccc(-c2nc(Nc3ccc4ncsc4c3)c3ccccc3n2)n1 [GW867588] was run?
**A.** Its value is 33%.

**Q.** How did the “%Inh” value turn out when NCC(NC(=O)c1cc(-c2cn[nH]c2)c(-c2ccnc3[nH]ccc23)s1)c1ccccc1.O=C(O)C(F)(F)F.O=C(O)C(F)(F)F (stereo not drawn) [GSK1325775] was run?
**A.** Its value is 79%.
